Source: PubChem BioAssay (several laboratories)
Most compounds without a hit are left out; they make up all but 2.6% or so of the library.
EWS-Fli inh: blocks EWS/Fli oncoprotein-driven transcription. A673 NR0B1-luciferase reporter, viability-normalised. inhibition, % at 12.6 µM. 0.67% of 350,000 active. AID 651661;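 active = mean inhibition of at least 50% after viability correction, with every replicate also passing that limit; inconclusive = mean reaches 50% but only one of two replicates passes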;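 also: firefly luciferase signal divided by Alamar Blue viability fluorescence both relative to DMSO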
LGR2 inh: inhibitors of bursicon-induced Drosophila LGR2 receptor cAMP signaling. HEK293 LGR2, CRE-luciferase, bursicon-stimulated, 4 h. inhibition, % at 9.99 µM. 0.35% of 380,000 active;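 active = drop in luminescence signal, shown as inhibition above about 50% in the replicate tests, limit read from the data, passing the limit was not always enough; inconclusive = probably only some replicates passing the limit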;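 also: agonist challenge used bursicon conditioned medium at about half maximal strength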
TROY NFkB inh: inhibitors of TROY-dependent NF-kB signaling | Q293 LMP1-TROYcd NF-kB luciferase reporter, 4 h | inhibition, % at 10 µM | 0.98% of 360,000 active | AID 1347056;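 active = compounds whose plate-normalised and pattern-corrected inhibition of the luciferase reporter signal at the single screening dose is 50% or more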
LMP1 NFkB inh: inhibitors of Epstein-Barr LMP1-induced NF-kappaB reporter | 0.69% of 350,000 active | LMP1-induced NF-kappaB luciferase reporter cells, luminescence | inhibition, % at 12.5 µM; in the data active = inhibition above about 41%; inconclusive = no clear call, values can overlap the other calls
TWEAK Fn14 block: inhibitors of TWEAK-Fn14 interaction signaling; TWEAK-stimulated Fn14 reporter cells, luciferase luminescence, 8 h; inhibition, % at 10 µM; 2% of 360,000 active; AID 1159606; in the data active = inhibition above about 50%
Hits are given with their value; - = inactive; ? = inconclusive; . = no result shown.

SMILES	EWS-Fli inh	LGR2 inh	TROY NFkB inh	LMP1 NFkB inh	TWEAK Fn14 block
Cc1ccc(OCC(=O)NNC(=S)NC(=O)C2CCCCC2)c(C)c1	.	.	-	45	-
COc1ccc(/C=C/C(=O)C(C(N)=O)=C2SCCS2)cc1	-	-	-	-	-
CC[C@@]1(O)C(=O)OCc2c1cc1n(c2=O)Cc2cc3c(N)cccc3nc2-1	?	.	62.6	83.2	69.8
COc1ccc(CN2C(=O)c3cccnc3C2Nc2cc(Cl)ccc2OC)cc1 (configuration not stated)	.	-	-	65.8	-
COCC(=O)Nc1ccc2c(c1)C(=O)N(C)C[C@H](OC)[C@@H](C)CN(C(=O)C1CCCC1)[C@H](C)CO2	-	-	.	.	.
CC(=O)OCCN1c2ccccc2Sc2cnccc21	-	-	-	-	-
CO[C@@H]1CN(C)C(=O)c2cc(NC(=O)Nc3c(C)noc3C)ccc2OC[C@H](C)N(CC2CC2)C[C@@H]1C	-	-	.	.	.
Cc1nc(SCC(=O)Nc2nc3ccccc3s2)c(C#N)c(C)c1C	87	93	92	84	107
CC(C)(C)c1ccc(C(=O)n2cnc3ccccc32)cc1	-	-	64	-	78
Cc1ccc(C)c(-c2nc3cc(N)ccc3o2)c1	.	.	.	-	67
CCCNC(=O)[C@@H]1[C@@H](CO)[C@@H]2Cn3c(cccc3=O)[C@@H]2N1CC1CCCC1	-	-	.	.	.
CCOC(=O)[C@H]1[C@H]2COc3ccc(C)cc3[C@@H]2N2C(=O)CN(Cc3ccc(OC)cc3)C(=O)[C@@]12C	-	-	-	45	-
Cc1noc(C)c1NC(=O)NCC[C@H]1CC[C@@H](NC(=O)c2ccccc2)[C@H](CO)O1	-	-	.	.	.
Cc1c(C(=O)NCc2ccc(Cl)c(Cl)c2)sc(=O)n1Cc1ccc(S(=O)(=O)N(C)C)cc1	-	-	-	.	67
C[C@@H](NC(=O)C[C@H]1CC[C@H]2[C@@H](COC[C@@H](O)CN2C(=O)Nc2cc(Cl)cc(Cl)c2)O1)c1ccccc1	-	-	.	.	.
CCOc1cc(C2c3c(n[nH]c3C)C(=O)N2c2ccc(Br)cc2)ccc1O (configuration not stated)	.	.	50	-	-
Cc1ccc(-c2ccc3c(c2)O[C@@H](CN(C)C(=O)C2CCCCC2)[C@@H](C)CN([C@H](C)CO)S3(=O)=O)cc1	-	-	.	.	.
Clc1ccc(-c2cn3cc(Br)ccc3n2)cc1Cl	-	.	-	-	58
O=C(NCc1ccccn1)[C@H]1[C@H](CO)[C@H]2Cn3c(cccc3=O)[C@H]2N1CCc1ccccc1	-	-	.	.	.
C[C@@H]1CN([C@H](C)CO)C(=O)c2cc(N(C)C)ccc2O[C@H]1CN(C)Cc1ccc(C(F)(F)F)cc1	-	-	.	.	.
CS(=O)(=O)N(Cc1ccc(Cl)cc1)c1ccc(C(=O)N/N=C/c2cc3ccccc3nc2Cl)cc1	.	-	-	58.1	-
N#C[C@H]1[C@H](c2ccccc2-c2ccccc2)[C@@H](CO)N1C(=O)NC1CCCCC1	-	-	.	.	.
CC1CCC(C(C)C)C(OC(=O)C[n+]2cc(-c3ccc(Cl)cc3)n3c2CCC3)C1 (configuration not stated)	-	-	55	-	-
Clc1ccc(-c2nc(-c3ccccn3)no2)cc1Cl	.	.	-	-	80
C[C@H]1CN([C@@H](C)CO)C(=O)Cc2cc(NC(=O)CCCCCC(=O)Nc3ccccc3N)ccc2O[C@@H]1CN(C)Cc1ccc(-c2ccccc2)cc1	-	-	.	.	.
SMILES	EWS-Fli inh	LGR2 inh	TROY NFkB inh	LMP1 NFkB inh	TWEAK Fn14 block
COc1ccc(NC(=O)c2sc3ncnc(N4CCN(c5ccccn5)CC4)c3c2C)cc1Cl	-	-	-	44	76
CCN(c1ccccc1)S(=O)(=O)c1ccc(NC(=O)c2nc(S(C)(=O)=O)ncc2Cl)cc1	.	.	70	-	88
CCCC(=O)NC(c1cccc([N+](=O)[O-])c1)c1ccc2cccnc2c1O (configuration not stated)	-	-	-	68	-
CC(C)(C)C(=O)NC(=S)NNC(=O)c1sc2ccccc2c1Cl	.	.	86.0	57.5	99.6
Oc1ccccc1-c1cc(-c2ccccc2)no1	.	-	-	-	-
Cc1cccc(-c2nc(S(=O)(=O)c3ccc(F)cc3)c(NCCCN3CCOCC3)o2)c1	-	-	-	-	78
CC(=O)N[C@@H]1C[C@@H]2O[C@H](CO)CC[C@@H]2O[C@@H]1CCc1ccc(-c2ccc(F)cc2)cc1	-	.	.	.	.
COc1ccccc1N1CCN(c2ncc(C(=O)N3CCN(c4cccc(Cl)c4)CC3)c3ccccc23)CC1	-	-	-	-	80.4
COc1ccc([C@H]2N[C@]3(CCCN(Cc4ccco4)C3=O)[C@H]3C(=O)N(Cc4ccccc4)C(=O)[C@@H]23)cc1	-	-	-	46.3	-
O=C(CSc1nc2ccccc2o1)Nc1nc(-c2ccccc2)cs1	.	-	80	-	84
Cc1cccc2cc(-c3nc4ccc(C(=O)O)cc4[nH]3)c(=O)oc12	.	.	-	-	85.2
O=C(Nc1cccnc1Cl)c1cccs1	-	-	-	-	-
Cc1nc(Nc2ccc(Cl)cc2)c2nnn(Cc3ccccc3)c2n1	-	-	-	-	-
COc1ccc(CN(C)C[C@H]2OCCCC[C@@H](C)Oc3ccc(NC(=O)Nc4ccc(C(F)(F)F)cc4)cc3C(=O)N([C@@H](C)CO)C[C@H]2C)cc1	69	.	.	.	.
CO[C@@H]1CN(C)C(=O)c2cc(NC(=O)C3CC3)ccc2OC[C@H](C)N(C(=O)CN(C)C)C[C@@H]1C	-	-	.	.	.
COc1ccc(-c2n(Cc3ccccc3)c3ccccc3[n+]2Cc2ccccc2)cc1	-	-	50.1	-	-
CCC(=O)N(C)C[C@H]1Oc2ncc(C#Cc3ccccc3OC)cc2C(=O)N([C@@H](C)CO)C[C@@H]1C	-	-	.	.	.
O=C(C[C@H]1C[C@@H]2c3cc(NC(=O)NC4CCCC4)ccc3O[C@@H]2[C@H](CO)O1)NCc1ccccn1	-	-	.	.	.
C[C@@H]1CCCCO[C@H](CN(C)C(=O)CCC(F)(F)F)[C@H](C)CN([C@@H](C)CO)C(=O)c2cc(NS(=O)(=O)c3cn(C)cn3)ccc2O1	-	-	.	.	.
C[C@@H]1CN([C@@H](C)CO)S(=O)(=O)c2ccc(C3=CCCCC3)cc2O[C@H]1CN(C)C(=O)CC1CC1	-	-	.	.	.
COc1ccc(S(=O)(=O)N(CCCN2CCOCC2)Cc2cccc3ccccc23)cc1	.	.	.	-	92
c1ccc(COc2cccc(-c3cc4nc(NCCOc5ccccc5)ccn4n3)c2)cc1	-	-	-	.	-
COc1ccc(NC(=O)c2ccccc2)cc1NS(=O)(=O)c1ccc(F)cc1	.	-	-	-	-
CC(C)(C)CC(C)(C)c1ccc(OCCOCC[N+](C)(C)Cc2ccccc2)cc1	-	-	-	-	57
C[C@H](CO)N1C[C@H](C)[C@@H](CN(C)C(=O)NC2CCCCC2)Oc2c(NS(=O)(=O)c3cn(C)cn3)cccc2C1=O	-	-	-	49.8	-
COc1cccc(NC(=O)Nc2ccc3nsnc3c2)c1	-	-	-	-	-
Cc1sc2ncnc(NCC3COc4ccccc4O3)c2c1C (configuration not stated)	.	-	-	49	57
O=C(CN1CCOCC1)NCC[C@@H]1CC[C@@H](NC(=O)Nc2ccccc2)[C@@H](CO)O1	-	-	.	.	.
O=C(O)c1cccc(-c2nc3ccccc3[nH]2)c1	-	93.9	-	-	-
COc1cccc(S(=O)(=O)N[C@@H]2CC[C@H](CCn3cc(-c4ccccn4)nn3)O[C@@H]2CO)c1	-	-	.	.	.
